For 20 compounds, growth inhibition results are on record in PubChem BioAssay (NCI).

This is part of a sample that, as a whole, favours compounds with a hit. Of some 79,000 tested, about 15% had one in any assay. Unmarked numbers belong to inactive results. Calls of active or inactive are those of the source. Rule as the data show it: active = growth inhibition above about 70%; inactive = the rest.

The nature of assay [1]: NCI Yeast Anticancer Drug Screen. Data for the rad50 strain (AID 155).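 Also: 0% = growth of vehicle-only cultures of the same strain.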 Particulars: S. cerevisiae rad50 strain growth inhibition; at 50.0 µM; stronger effect = higher value. The method, boiled down:
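Genetically altered yeast (DNA repair pathway); compound treatment; growth inhibition vs vehicle ctrl.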

The nature of assay [2]: NCI Yeast Anticancer Drug Screen. Data for the mec2-1 strain (AID 157). The note with it: S. cerevisiae mec2-1 strain, at 50.0 µM, stronger effect = higher value. The method, boiled down:
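Readout is yeast growth inhibition, normalised to vehicle-treated controls, in the mec2-1 strain exposed to compound.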

A short description of assay [3]: NCI Yeast Anticancer Drug Screen. Data for the sgs1 mgt1 strain (AID 161).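 Also: 0% = growth of cultures given vehicle only.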 The note with it: S. cerevisiae sgs1 mgt1 strain, at 50.0 µM, stronger effect = higher value. The method, boiled down: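 Compounds are added to genetically altered yeast, and growth is compared with cultures given vehicle alone to give percent inhibition.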
Assay [4] is described as follows: NCI Yeast Anticancer Drug Screen. Data for the cln2 rad14 strain (AID 165).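 Also: 0% = growth equal to vehicle treated cultures.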 The note with it: S. cerevisiae cln2 rad14 strain, at 50.0 µM, stronger effect = higher value. In a few lines: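 Relative to vehicle controls, growth inhibition of compound-treated cln2 rad14 yeast was recorded.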
Assay [5] can be described thus: NCI Yeast Anticancer Drug Screen. Data for the bub3 strain (AID 167). Particulars: S. cerevisiae bub3 mutant strain, at 50.0 µM, stronger effect = higher value. The method, boiled down:
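Yeast carrying a defined mutation is treated with each compound, and growth is compared with that of vehicle-exposed cells to give inhibition.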

A short description of assay [6]: NCI Yeast Anticancer Drug Screen. Data for the mlh1 rad18 strain (AID 175). The note with it: S. cerevisiae mlh1 rad18 strain growth inhibition; at 50.0 µM; stronger effect = higher value. The method, boiled down: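 Test agents were incubated with a yeast strain of defined genotype (DNA damage repair defect). Inhibition of growth was derived by comparison with vehicle-exposed cultures.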

Turning to `O=C1CCCCC1CN1CCCCC1` (stereo not given), the growth inhibition in assay [1] is 4.8%; in assay [2], -3.2%; in assay [3] it was -2.45%; in assay [4], -3.25%; in assay [5], 3.45%; in assay [6] it was 1.25%.
On to `CCOC(=O)C(Cc1ccc(N(CCCl)CCCl)cc1)NC(=O)C(C)NC(C)=O` (stereo not given), for which the growth inhibition in assay [1] was 0.45%; in assay [2] it was -7.3%; in assay [3], -15.5%; in assay [4], 15.7%; in assay [5], -0.6%; in assay [6] it was 7%.
For the compound `C[N+]12CCC(c3ccccc3)(CC1)C(O)C2` (stereo not given), the growth inhibition was -14.6% in assay [1]; -4.75% in assay [2]; 2.1% in assay [3]; -5.15% in assay [4]; 2.8% in assay [5]; 8.1% in assay [6].
Consider `CN(C)C(=O)C(CC[N+](C)(C)C)(c1ccccc1)c1ccccc1`, for which the growth inhibition in assay [1] was 8.65%; in assay [2], 5.5%; in assay [3], 5.55%; in assay [4], 24.7%; in assay [5], -3.9%; in assay [6], -10.1%.
Regarding `CC1(C)N=C(N)N=C(N)N1c1ccc(CCCCc2cc(Cl)ccc2S(=O)(=O)F)c(Cl)c1`, the growth inhibition in assay [1] is 99.3% (active); in assay [2] it was 99.7% (active); in assay [3], 99.5% (active); in assay [4], 98.4% (active); in assay [5], 98.5% (active); in assay [6] it was 99.6% (active).
Regarding `Cc1ccc(C)c(C(C)NC2=NCCO2)c1` (stereo not given), the growth inhibition in assay [1] is -3.95%; in assay [2], -7.95%; in assay [3], -11.7%; in assay [4], 1.2%; in assay [5], -9.9%; in assay [6] it was 19%.
Take `CN(C(=O)CCl)c1ccccc1`: the growth inhibition in assay [1] is 15.3%; in assay [2], 13.7%; in assay [3], 8.5%; in assay [4], 11.2%; in assay [5], 9.75%; in assay [6], 26.9%.
As to `CC1(C)N=C(N/N=C/c2ccccc2)SP1(=O)NNc1ncccn1` (stereo not given), the growth inhibition was -7.85% in assay [1]; 0.95% in assay [2]; -20.1% in assay [3]; 2.35% in assay [4]; 3.55% in assay [5]; 1.25% in assay [6].
Turning to `COP(=S)(c1ccccc1)N(C)C(=O)Oc1cccc(C(C)C)c1` (stereo not given), the growth inhibition in assay [1] was 21.2%; in assay [2], 30.7%; in assay [3], 34.2%; in assay [4], 25.8%; in assay [5], 43.8%; in assay [6], 45.7%.
In the case of `[C-]#[O+].[C-]#[O+].[C-]#[O+].[C-]#[O+].[C-]#[O+].[CH3][Sn]([Cl])[c]1ccccc1.[Mn]`, the growth inhibition is 91.5% (active) in assay [1]; 96.5% (active) in assay [2]; 89.7% (active) in assay [3]; 88.6% (active) in assay [4]; 96% (active) in assay [5]; 92.5% (active) in assay [6].
As to `C1CCN2COCC2C1` (stereo not given), the growth inhibition was -16.2% in assay [1]; -16.9% in assay [2]; -38.5% in assay [3]; 0.7% in assay [4]; -17.2% in assay [5]; 22.4% in assay [6].
`[N-]=[N+]=CC(=O)C1(C(=O)C=[N+]=[N-])CC1`: the growth inhibition in assay [1] was -14.7%; in assay [2] it was -11.2%; in assay [3], -41%; in assay [4], -18.1%; in assay [5], -16.9%; in assay [6], -27.1%.
On to `OCCCNCc1cccnc1`, for which the growth inhibition in assay [1] was 9.55%; in assay [2], -3.05%; in assay [3], -0.75%; in assay [4] it was 29.2%; in assay [5], -3.8%; in assay [6] it was 25.9%.
Regarding `CCOC(=O)CC(=O)CCl.[Cu+2]`, the growth inhibition in assay [1] was -14.9%; in assay [2], -8.9%; in assay [3] it was -40.4%; in assay [4], -31.6%; in assay [5], -15.9%; in assay [6], -3.2%.
With `N.N.N.N.N.N#Cc1nn[n-]n1.[Cl-].[Co+3]`, the growth inhibition is 4.95% in assay [1]; 9.25% in assay [2]; 16.8% in assay [3]; 24.4% in assay [4]; 12.3% in assay [5]; 12.9% in assay [6].
For `COc1ccc(C(CC(=O)O)CC(=O)c2ccc(N(CCCl)CCCl)cc2)cc1` (stereo not given), the growth inhibition in assay [1] is 54%; in assay [2], 22.7%; in assay [3], 24.8%; in assay [4] it was 74.7% (active); in assay [5] it was 87.3% (active); in assay [6], 68.5%.
Consider `N.N.N.N.N.N.O=N[O-].[Br-].[Co+3].[Co+3].[OH3+].[OH3+]`, for which the growth inhibition in assay [1] was 7.15%; in assay [2], 9.25%; in assay [3], -15.4%; in assay [4] it was 15.9%; in assay [5], 6.25%; in assay [6], -7.9%.
As for `O=C(O)CCCc1ccc(N(CCCl)OCCCl)cc1`, the growth inhibition in assay [1] was -21.1%; in assay [2], -3.3%; in assay [3], 16.7%; in assay [4], 10.2%; in assay [5], 13.3%; in assay [6], -0.25%.
In the case of `CC(C)=CCN=C(N)N`, the growth inhibition in assay [1] is -9.15%; in assay [2], -51.1%; in assay [3], -17.3%; in assay [4], -8%; in assay [5], -37.1%; in assay [6] it was -28.7%.
With `COc1cc(CC(N)c2ccccc2)ccc1O` (stereo not given), the growth inhibition was -7.65% in assay [1]; 2.45% in assay [2]; 11.8% in assay [3]; -20.8% in assay [4]; 2.1% in assay [5]; -18.8% in assay [6].
